Laboratory results from PubChem BioAssay (Tox21).
Results filed as inconclusive are left out. The source made the active and inactive calls. Unless noted, the call rests on the fitted dose curve.

Assays:
[1] = Nuclear factor erythroid 2-related factor 2/antioxidant responsive element (Nrf2/ARE) small molecule agonists: qHTS cell viability counter screen in human keratinocytes (AID 1919968; active means well fitted curve in the direction sought with a large enough effect in the repeat runs; an effect the other way counts as inactive or inconclusive; further: nearly all actives have a fitted effect of over 55% in size)
Procedure, shortened: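 Measured as CellTiter-Fluor fluorescence, this readout tracks cytotoxicity in the same wells as the ARE-luciferase screen. HaCaT reporter cells (1,500/well) received compounds after a 5 h pre-incubation and were exposed for 23 h.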

[2] = Nuclear factor erythroid 2-related factor 2/antioxidant responsive element (Nrf2/ARE) small molecule agonists: luciferase reporter gene qHTS assay in human keratinocytes (AID 1919969); further: nearly all actives have a fitted effect of over 35% in size
[3] = molecular target: Gonadotropin-releasing hormone receptor (Homo sapiens) (UniProt P30968); experiment: Human gonadotropin-releasing hormone receptor (GnRHR) small molecule agonists, calcium flux assay in GnRHR-HEK293 cells (AID 1920063); further: nearly all actives have a fitted effect of over 35% in size
Procedure, shortened: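 Fluorescence kinetics (480 nm excitation, 540 nm emission; 3 min, 1 s steps) report calcium mobilisation in human GnRHR-HEK293 cells in agonist mode. Dye incubation: 1 h, 37 C.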

[4] = molecular target: KiSS-1 receptor (Homo sapiens) (UniProt Q969F8); experiment: Human kisspeptin (KISS1R) small molecule agonists, calcium flux assay in KISS1R-HEK293 cells (AID 1920064; active means well fitted curve in the direction sought with a large enough effect in the repeat runs; an effect the other way counts as inactive or inconclusive)
Procedure, shortened: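 Measures KISS1R agonism through calcium-sensitive dye fluorescence in stably transfected HEK293 cells, read for 3 min after pin-tool compound delivery; 15-point titrations in triplicate.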

[5] = G protein-coupled receptor (GPCR) small molecule agonists, calcium flux assay: HEK293 wild type cell line counter screen (AID 1920065)
Procedure, shortened: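 Readout: fluorescence at 480 nm excitation/540 nm emission, sampled at 1 s intervals for 3 min. Cells had been cultured 18 h, then dye-loaded 1 h at 37 C before compound or ATP addition.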

[6] = p53 small molecule agonists, cell-based qHTS assay with human liver microsomes (AID 1963577)
Procedure, shortened: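 p53RE-bla reporter cells were pre-incubated 5 h at 37 C, then treated with compounds plus human liver microsomes (0.5 mg/mL final) and NADPH (0.5 mg/mL final) for 16 h at 37 C. Beta-lactamase activity was read by LiveBLAzer fluorescence after 2 h at room temperature.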

[7] = p53 small molecule agonists, cell-based qHTS assay with rat liver microsomes (AID 1963578)
Procedure, shortened: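 p53RE-bla cells were exposed to compounds together with rat liver microsomes (0.5 mg/mL final) and NADPH (0.5 mg/mL final) for 16 h at 37 C, then read by LiveBLAzer beta-lactamase fluorescence after 2 h at room temperature.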

[8] = p53 small molecule agonists, cell-based qHTS assay with human liver microsomes: qHTS cell viability counter screen (AID 1963579); further: nearly all actives have a fitted effect of over 45% in size
Procedure, shortened: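 p53RE-bla cells (4,000/well) were pre-incubated 5 h at 37 C, then given compounds in DMSO plus human liver microsomes (0.5 mg/mL final) and NADPH (0.5 mg/mL final) for 16 h at 37 C. Viability was read by CellTiter-Glo luminescence.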

[9] = p53 small molecule agonists, cell-based qHTS assay with rat liver microsomes: qHTS cell viability counter screen (AID 1963580); further: nearly all actives have a fitted effect of over 45% in size
Procedure, shortened: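 HCT-116 p53RE-bla, 4,000 cells/well, 5 h pre-incubation; cpd + rat liver microsomes 0.5 mg/mL + NADPH 0.5 mg/mL (final); 16 h, 37 C; CellTiter-Glo, 30 min RT; luminescence.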

[10] = p53 small molecule agonists, cell-based qHTS assay: qHTS cell viability counter screen (AID 1963581); further: nearly all actives have a fitted effect of over 45% in size
Procedure, shortened: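 In the same plates used for the p53 bla reporter, HCT-116 cells given compounds for 16 h at 37 C received CellTiter-Glo; luminescence was recorded 30 min later at room temperature.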

[11] = p53 small molecule agonists, cell-based qHTS assay (AID 1963582; active means well fitted activation curve with a large enough effect in the signal ratio in the repeat runs, not every such curve was filed as active; the % refers to the signal ratio)
Procedure, shortened: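 Compounds are pin-transferred in DMSO onto p53RE-bla cells and incubated 16 h at 37 C. The B/G FRET beta-lactamase substrate is then applied for 2 h at RT and fluorescence recorded.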

[12] = molecular target: 5-hydroxytryptamine receptor 2A (Homo sapiens) (UniProt P28223); experiment: 5-hydroxytryptamine receptor 2A (HTR2A) small molecule antagonists, cell-based qHTS assay (AID 1963586); further: nearly all actives have a fitted effect of over 45% in size
Procedure, shortened: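 Antagonist-mode intracellular calcium assay: DOI (4 nM) added after 5 min compound pre-incubation at room temperature to dye-loaded HTR2A-CHO cells. Fluorescence followed for 3 min, sampled every second.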

[13] = molecular target: 5-hydroxytryptamine receptor 2A (Homo sapiens) (UniProt P28223); experiment: 5-hydroxytryptamine receptor 2A (HTR2A) small molecule agonists, cell-based qHTS assay (AID 1963587); further: nearly all actives have a fitted effect of over 30% in size
Procedure, shortened: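 Kinetic calcium-flux fluorescence (2 min, 1 sec intervals) after compound addition in agonist mode. HTR2A-CHO cells were cultured 18 h, then dye-loaded 1 h at 37 C.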

[14] = molecular target: Muscarinic acetylcholine receptor M1 (Homo sapiens) (UniProt P11229); experiment: Cholinergic receptor muscarinic 1 (CHRM1) small molecule antagonists, cell-based qHTS assay (AID 1963588); further: nearly all actives have a fitted effect of over 40% in size
Procedure, shortened: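 CHRM1-CHO calcium-flux assay, antagonist mode. Cells were seeded 18 h, dye-loaded 1 h at 37 C and given compound for 5 min at RT, then acetylcholine was added at 50nM. FDSS fluorescence was read 3 min; 15 concentrations, three runs.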

[15] = molecular target: Muscarinic acetylcholine receptor M1 (Homo sapiens) (UniProt P11229); experiment: Cholinergic receptor muscarinic 1 (CHRM1) small molecule agonists, cell-based qHTS assay (AID 1963589); further: nearly all actives have a fitted effect of over 35% in size
Procedure, shortened: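 Each compound was tested at 15 concentrations across three independent runs on dye-loaded CHO cells stably expressing human CHRM1, reading intracellular calcium fluorescence kinetically at 1 sec intervals.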

[16] = cAMP Responsive Elements (CRE) small molecule agonists, cell-based qHTS assay (AID 1963590)
Procedure, shortened: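 Cell line: CRE-bla HEK 293T; medium DMEM/10% dialyzed FBS/0.1 mM NEAA/1 mM pyruvate/25 mM HEPES; 3 h compound exposure; beta-lactamase FRET readout after 2 h substrate loading at RT.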

[17] = cAMP Responsive Elements (CRE) small molecule antagonists, cell-based qHTS assay (AID 1963591; active means well fitted inhibition curve with a large enough effect in the signal ratio in the repeat runs, not every such curve was filed as active; the % refers to the signal ratio)
Procedure, shortened: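 Inhibition of NKH477-driven (0.25 uM final) CRE-beta-lactamase signal in HEK293T cells, 3 h compound exposure at 37 °C, detected by FRET substrate fluorescence.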

[18] = molecular target: Beta-2 adrenergic receptor (Homo sapiens) (UniProt P07550); experiment: Adrenergic beta2 receptor (ADRB2) small molecule antagonists, cell-based qHTS assay (AID 1963592); further: series mostly up to about 92 µM; nearly all actives have a fitted effect of over 50% in size
Procedure, shortened: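 Cells (CHO, stable ADRB2 overexpression) incubated 18-20hr at 37C; compounds added from DMSO; agonist mix (1nM isoproterenol, 100uM IBMX, 25uM Ro-20-1724) added; 0.5hr RT; d2-cAMP and anti-cAMP-cryptate added; 1hr RT; 665/615 nm read.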

[19] = molecular target: Beta-2 adrenergic receptor (Homo sapiens) (UniProt P07550); experiment: Adrenergic beta2 receptor (ADRB2) small molecule agonists, cell-based qHTS assay (AID 1963593);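 further: CHO cells stably overexpressing human ADRB2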
Procedure, shortened: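 CHO cells stably over-expressing ADRB2 were plated overnight at 37C, then dosed with compounds plus a stimulation mix containing 100uM IBMX and 25uM Ro-20-1724 for 0.5hr at room temperature. cAMP was measured by HTRF competition, 1hr.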

[20] = molecular target: D(2) dopamine receptor (Homo sapiens) (UniProt P14416); experiment: Dopamine D2 receptor (DRD2) small molecule agonists, cell-based qHTS assay (AID 1963594); further: nearly all actives have a fitted effect of over 35% in size
Procedure, shortened: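 cAMP accumulation in DRD2-HEK293 cells measured by HTRF after 1 h detection; compounds added 10 min before NKH477 (200nM […]) forskolin-analogue stimulation, 30 min at room temperature, with Ro20-1724 present at 0.1 mM final.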
On the % scale 0 is the no-effect control and ±100 the full control effect.

Sequence of Muscarinic acetylcholine receptor M1 (Homo sapiens) (P11229 whole entry, looked up): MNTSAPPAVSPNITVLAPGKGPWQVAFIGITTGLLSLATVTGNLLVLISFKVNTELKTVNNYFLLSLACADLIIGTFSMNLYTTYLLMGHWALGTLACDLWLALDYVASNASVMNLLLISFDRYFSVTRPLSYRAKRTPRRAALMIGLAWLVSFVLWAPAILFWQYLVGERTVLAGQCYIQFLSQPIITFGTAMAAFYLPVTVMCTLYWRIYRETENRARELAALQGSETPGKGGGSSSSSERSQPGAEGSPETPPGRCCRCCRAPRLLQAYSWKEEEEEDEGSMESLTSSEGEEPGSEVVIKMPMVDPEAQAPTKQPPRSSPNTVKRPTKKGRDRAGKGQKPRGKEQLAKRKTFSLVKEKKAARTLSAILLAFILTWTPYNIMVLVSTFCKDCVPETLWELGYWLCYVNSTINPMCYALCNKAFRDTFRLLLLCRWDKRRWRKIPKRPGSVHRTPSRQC
Sequence of D(2) dopamine receptor (Homo sapiens) (P14416 whole entry, looked up): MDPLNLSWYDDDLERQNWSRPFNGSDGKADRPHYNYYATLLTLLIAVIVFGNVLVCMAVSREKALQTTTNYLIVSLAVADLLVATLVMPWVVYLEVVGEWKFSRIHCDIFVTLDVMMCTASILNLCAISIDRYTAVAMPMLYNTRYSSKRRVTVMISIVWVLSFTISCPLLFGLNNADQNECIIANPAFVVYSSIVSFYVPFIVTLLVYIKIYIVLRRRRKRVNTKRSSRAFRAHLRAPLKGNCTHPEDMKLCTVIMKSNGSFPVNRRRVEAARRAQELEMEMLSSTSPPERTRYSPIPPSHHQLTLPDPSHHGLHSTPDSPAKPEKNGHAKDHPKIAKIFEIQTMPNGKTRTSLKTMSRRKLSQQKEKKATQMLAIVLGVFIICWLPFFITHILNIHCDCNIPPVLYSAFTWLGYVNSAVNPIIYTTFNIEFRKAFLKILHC
Sequence of Gonadotropin-releasing hormone receptor (Homo sapiens) (P30968 whole entry, looked up): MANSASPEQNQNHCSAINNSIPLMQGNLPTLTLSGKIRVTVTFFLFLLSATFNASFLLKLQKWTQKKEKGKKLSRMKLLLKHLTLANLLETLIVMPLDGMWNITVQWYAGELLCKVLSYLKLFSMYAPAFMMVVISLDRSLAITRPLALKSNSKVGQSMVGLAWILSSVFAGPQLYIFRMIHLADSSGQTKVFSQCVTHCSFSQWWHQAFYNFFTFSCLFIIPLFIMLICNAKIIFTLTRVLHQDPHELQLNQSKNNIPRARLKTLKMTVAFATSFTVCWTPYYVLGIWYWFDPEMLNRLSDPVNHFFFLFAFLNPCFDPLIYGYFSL
Sequence of 5-hydroxytryptamine receptor 2A (Homo sapiens) (P28223 whole entry, looked up): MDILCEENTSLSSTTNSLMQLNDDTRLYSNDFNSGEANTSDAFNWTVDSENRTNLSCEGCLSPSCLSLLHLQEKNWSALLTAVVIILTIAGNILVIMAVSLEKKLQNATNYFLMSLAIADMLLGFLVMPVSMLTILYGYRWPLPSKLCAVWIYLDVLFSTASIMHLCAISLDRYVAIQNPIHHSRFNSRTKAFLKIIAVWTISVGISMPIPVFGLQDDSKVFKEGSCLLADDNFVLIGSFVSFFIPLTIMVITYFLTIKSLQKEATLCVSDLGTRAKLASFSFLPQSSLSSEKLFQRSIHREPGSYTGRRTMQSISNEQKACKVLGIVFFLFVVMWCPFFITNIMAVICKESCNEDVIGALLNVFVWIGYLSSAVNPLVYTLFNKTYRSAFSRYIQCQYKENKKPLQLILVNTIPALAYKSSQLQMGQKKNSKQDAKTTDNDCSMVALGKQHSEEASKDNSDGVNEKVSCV
Sequence of Beta-2 adrenergic receptor (Homo sapiens) (P07550 whole entry, looked up): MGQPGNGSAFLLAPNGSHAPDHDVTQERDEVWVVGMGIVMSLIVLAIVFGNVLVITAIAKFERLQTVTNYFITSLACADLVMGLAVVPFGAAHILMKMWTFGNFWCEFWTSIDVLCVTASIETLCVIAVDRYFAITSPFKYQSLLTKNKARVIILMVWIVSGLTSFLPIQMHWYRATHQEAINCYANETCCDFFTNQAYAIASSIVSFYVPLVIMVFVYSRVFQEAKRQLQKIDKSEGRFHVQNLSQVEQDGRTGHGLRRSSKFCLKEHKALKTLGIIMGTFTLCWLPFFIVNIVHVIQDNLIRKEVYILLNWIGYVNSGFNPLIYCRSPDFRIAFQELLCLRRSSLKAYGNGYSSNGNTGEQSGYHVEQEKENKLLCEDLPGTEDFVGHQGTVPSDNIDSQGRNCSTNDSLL
Sequence of KiSS-1 receptor (Homo sapiens) (Q969F8 whole entry, looked up): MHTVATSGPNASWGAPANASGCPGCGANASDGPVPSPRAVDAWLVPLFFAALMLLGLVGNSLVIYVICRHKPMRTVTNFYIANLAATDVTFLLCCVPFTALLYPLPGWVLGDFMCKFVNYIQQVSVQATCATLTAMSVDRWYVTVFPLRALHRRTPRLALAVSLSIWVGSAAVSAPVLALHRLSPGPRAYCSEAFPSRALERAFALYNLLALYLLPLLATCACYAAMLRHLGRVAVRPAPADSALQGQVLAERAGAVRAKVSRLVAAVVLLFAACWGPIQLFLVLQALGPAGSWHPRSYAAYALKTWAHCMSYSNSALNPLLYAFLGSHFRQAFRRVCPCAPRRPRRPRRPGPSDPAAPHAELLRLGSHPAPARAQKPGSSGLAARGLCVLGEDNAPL

CO[Si](CCCCl)(OC)OC
inactive: Potency [1] | Potency [2] | Potency [3] | Potency [4] | Potency [5] | Potency [6] | Potency [7] | Potency [8] | Potency [9] | Potency [10] | Potency [11] | Potency [12] | Potency [13] | Potency [14] | Potency [15] | Potency [16] | Potency [17] | Potency [18] | Potency [19] | Potency [20]

CCCCCCCCN(C)C
inactive: Potency [1] | Potency [2] | Potency [3] | Potency [4] | Potency [5] | Potency [6] | Potency [7] | Potency [8] | Potency [9] | Potency [10] | Potency [11] | Potency [12] | Potency [13] | Potency [14] | Potency [15] | Potency [16] | Potency [17] | Potency [18] | Potency [19] | Potency [20]

CCCc1ccc(O)cc1
inactive: Potency [1] | Potency [2] | Potency [3] | Potency [4] | Potency [5] | Potency [6] | Potency [7] | Potency [8] | Potency [9] | Potency [10] | Potency [11] | Potency [12] | Potency [13] | Potency [14] | Potency [15] | Potency [16] | Potency [17] | Potency [18] | Potency [19] | Potency [20]

CCN(CC)C(=O)C1CN2CCc3cc(OC)c(OC)cc3C2CC1OC(C)=O (stereo not given)
inactive: Potency [1] | Potency [2] | Potency [3] | Potency [4] | Potency [5] | Potency [6] | Potency [7] | Potency [8] | Potency [9] | Potency [10] | Potency [11] | Potency [12] | Potency [13] | Potency [14] | Potency [15] | Potency [16] | Potency [17] | Potency [18] | Potency [19] | Potency [20]

CCN(CC)S(=O)(=O)c1ccc(C(=O)O)cc1
inactive: Potency [1] | Potency [2] | Potency [3] | Potency [4] | Potency [5] | Potency [6] | Potency [7] | Potency [8] | Potency [9] | Potency [10] | Potency [11] | Potency [12] | Potency [13] | Potency [14] | Potency [15] | Potency [16] | Potency [17] | Potency [18] | Potency [19] | Potency [20]

CCCc1ccccc1
inactive: Potency [1] | Potency [2] | Potency [3] | Potency [4] | Potency [5] | Potency [6] | Potency [7] | Potency [8] | Potency [9] | Potency [10] | Potency [11] | Potency [12] | Potency [13] | Potency [14] | Potency [15] | Potency [16] | Potency [17] | Potency [18] | Potency [19] | Potency [20]

O=S(=O)(O)c1ccc2c(N=Nc3ccc(S(=O)(=O)O)c4ccccc34)c(O)c(S(=O)(=O)O)cc2c1
inactive: activity change, negative = cytotoxicity [1] -5.59% [at 8.39 µM] | activity, positive = activation [2] -0.366% [at 8.39 µM] | activity change [3] 18.3% [at 5.22 µM, stronger effect = higher value] | activation [4] 0.398% [at 6.97 µM] | activation [5] 6.05% [at 5.23 µM] | activation [6] -6.7% [at 5.99 µM] | activation [7] -0.431% [at 5.99 µM] | activity change, negative = cytotoxicity [8] -6.02% [at 5.99 µM] | activity change, negative = cytotoxicity [9] -3.24% [at 5.99 µM] | activity change, negative = cytotoxicity [10] -2.08% [at 5.99 µM] | activation [11] -3.84% [at 5.99 µM] | activity, negative = inhibition [12] 0.404% [at 5.62 µM] | activation [13] 12.5% [at 7.02 µM] | activity, negative = inhibition [14] -10.6% [at 5.58 µM] | activation [15] 2.33% [at 6.97 µM] | activation [16] -1.25% [at 8.39 µM] | activity change, negative = inhibition [17] -1.96% [at 8.39 µM] | activity change, negative = inhibition [18] -2.48% [at 8.39 µM] | activation [19] -0.404% [at 8.39 µM] | activation [20] -0.0629% [at 8.39 µM]

FC(F)(F)C(Cl)Br (stereo not given)
inactive: Potency [1] | Potency [2] | Potency [3] | Potency [4] | Potency [5] | Potency [6] | Potency [7] | Potency [8] | Potency [9] | Potency [10] | Potency [11] | Potency [12] | Potency [13] | Potency [14] | Potency [15] | Potency [16] | Potency [17] | Potency [18] | Potency [19] | Potency [20]

Cc1onc(-c2ccccc2)c1C(=O)Cl
inactive: Potency [1] | Potency [2] | Potency [3] | Potency [4] | Potency [5] | Potency [6] | Potency [7] | Potency [8] | Potency [9] | Potency [10] | Potency [11] | Potency [12] | Potency [13] | Potency [14] | Potency [15] | Potency [16] | Potency [17] | Potency [18] | Potency [19] | Potency [20]
